# Experimental data as given in PubChem BioAssay (NCATS).
# Several values for one entry are separate records, joined by “and”; a condition that tells them apart may be missing. Equal entries are not always repeated. Inconclusive results are not listed. Where a call stands in place of a potency, no number is given. Activity calls are given as the source filed them. Unless noted, calls follow the shape of the dose curve; as a rule, active = well fitted curve in the direction sought with a large enough effect in the repeat runs; inconclusive = weak or mixed curves; inactive = no such curve, though single readings can be large; an effect the other way counts as inactive or inconclusive.
# Assays:
# [1] = target: Calcium and integrin-binding protein 1 (Homo sapiens) (UniProt Q99828); test: Primary qHTS for Identification of Calcium Integrin Binding Protein 1 (CIB1) Competitor (AID 1508620; active = well fitted curve in the direction sought with a large enough effect; an effect the other way counts as inactive or inconclusive;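 also: GST tagged CIB1 binding a fluorescein labelled alphaIIb integrin peptide tracer; top concentration of the series differs between compounds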)
# Calcium and integrin-binding protein 1 (Homo sapiens), sequence (Q99828 whole entry, looked up): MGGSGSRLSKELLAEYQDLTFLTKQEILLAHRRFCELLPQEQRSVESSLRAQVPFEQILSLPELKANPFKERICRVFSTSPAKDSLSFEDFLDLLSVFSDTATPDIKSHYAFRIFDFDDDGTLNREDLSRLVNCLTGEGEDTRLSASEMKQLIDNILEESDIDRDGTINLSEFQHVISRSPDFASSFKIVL
# Summary of the method: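 Fluorescence polarization competition: CIB1-GST (1 uM final) preincubated with compound 15 min at room temperature, then FITC-labeled alphaIIb peptide (100 nM final) added for another 15 min. Polarization read at Ex 480/Em 540.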
# [2] = target: Cytochrome P450 2D6 (Homo sapiens) (UniProt P10635); test: Cytochrome P450 family 2 subfamily D member 6 (CYP2D6) small molecule antagonists: luciferase biochemical (cell-free) qHTS assay (AID 1645840); also: nearly all actives have a fitted effect of over 55% in size; also: potency is read from the fitted curve at half-maximal effect
# Cytochrome P450 2D6 (Homo sapiens), sequence (P10635 whole entry, looked up): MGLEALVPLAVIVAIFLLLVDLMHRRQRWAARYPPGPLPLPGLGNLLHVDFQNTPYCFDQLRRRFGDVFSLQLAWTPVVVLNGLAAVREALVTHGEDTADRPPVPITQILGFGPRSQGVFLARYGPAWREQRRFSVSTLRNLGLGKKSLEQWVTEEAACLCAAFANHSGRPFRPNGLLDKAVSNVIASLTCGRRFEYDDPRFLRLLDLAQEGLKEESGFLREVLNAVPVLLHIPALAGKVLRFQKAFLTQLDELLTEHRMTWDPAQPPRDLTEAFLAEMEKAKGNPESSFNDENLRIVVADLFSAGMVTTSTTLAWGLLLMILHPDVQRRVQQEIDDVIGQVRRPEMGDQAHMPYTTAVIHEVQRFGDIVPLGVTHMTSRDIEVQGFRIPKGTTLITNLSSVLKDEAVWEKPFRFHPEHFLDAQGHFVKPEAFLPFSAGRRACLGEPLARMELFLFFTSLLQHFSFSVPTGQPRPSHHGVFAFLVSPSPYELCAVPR
# Summary of the method: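 P450-Glo CYP2D6 system: proluciferin substrate converted by enzyme to luciferin, read by luminescence proportional to activity. Enzyme-substrate mix with compound 10 min at room temperature, then NADPH regeneration 1 h before detection reagent.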
# [3] = target: Cytochrome P450 2C9 (Homo sapiens) (UniProt P11712); test: Cytochrome P450 family 2 subfamily C member 9 (CYP2C9) small molecule antagonists: luciferase biochemical (cell-free) qHTS assay (AID 1645842); also: nearly all actives have a fitted effect of over 55% in size; also: potency is read from the fitted curve at half-maximal effect
# Cytochrome P450 2C9 (Homo sapiens), sequence (P11712 whole entry, looked up): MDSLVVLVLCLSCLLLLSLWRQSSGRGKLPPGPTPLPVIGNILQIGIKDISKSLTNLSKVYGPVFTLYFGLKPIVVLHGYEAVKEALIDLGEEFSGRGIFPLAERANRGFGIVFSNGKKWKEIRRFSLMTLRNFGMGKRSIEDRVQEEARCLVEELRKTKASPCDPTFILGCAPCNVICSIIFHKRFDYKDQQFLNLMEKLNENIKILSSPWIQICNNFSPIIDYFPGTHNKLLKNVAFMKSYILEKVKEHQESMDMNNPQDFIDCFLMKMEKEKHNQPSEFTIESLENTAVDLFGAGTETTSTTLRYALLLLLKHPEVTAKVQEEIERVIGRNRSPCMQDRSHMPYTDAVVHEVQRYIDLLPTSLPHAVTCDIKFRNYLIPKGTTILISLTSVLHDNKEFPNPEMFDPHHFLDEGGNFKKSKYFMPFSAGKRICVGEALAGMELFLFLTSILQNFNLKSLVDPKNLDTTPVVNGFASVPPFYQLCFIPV
# Summary of the method: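 P450-Glo CYP2C9 system: proluciferin substrate with enzyme in mix containing 0.4% BSA, 10 min at room temperature, then NADPH regeneration solution added and incubated 1 h at 37C. Detection reagent stopped reaction; luminescence read after 20 min as RLU.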
# [4] = target: Cytochrome P450 3A4 (Homo sapiens) (UniProt P08684); test: Cytochrome P450 family 3 subfamily A member 4 (CYP3A4) small molecule antagonists: luciferase qHTS assay (AID 1645841); also: nearly all actives have a fitted effect of over 45% in size; also: potency is read from the fitted curve at half-maximal effect
# Cytochrome P450 3A4 (Homo sapiens), sequence (P08684 whole entry, looked up): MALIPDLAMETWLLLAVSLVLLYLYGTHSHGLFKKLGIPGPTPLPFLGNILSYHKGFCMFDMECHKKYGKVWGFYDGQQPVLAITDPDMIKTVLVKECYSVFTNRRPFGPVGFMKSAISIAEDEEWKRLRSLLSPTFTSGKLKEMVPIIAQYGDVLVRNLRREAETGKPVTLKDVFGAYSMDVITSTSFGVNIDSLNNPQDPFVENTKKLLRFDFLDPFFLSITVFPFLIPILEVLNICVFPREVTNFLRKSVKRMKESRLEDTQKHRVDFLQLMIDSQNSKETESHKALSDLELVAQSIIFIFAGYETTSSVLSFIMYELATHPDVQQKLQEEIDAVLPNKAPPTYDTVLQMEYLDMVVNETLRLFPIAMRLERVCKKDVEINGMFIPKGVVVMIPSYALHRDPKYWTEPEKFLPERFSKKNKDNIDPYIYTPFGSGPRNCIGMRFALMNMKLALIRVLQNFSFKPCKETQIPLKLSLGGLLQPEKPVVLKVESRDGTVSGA
# Summary of the method: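 P450-Glo CYP3A4 enzyme with proluciferin substrate was preincubated with DMSO-dissolved compounds for 10 min at room temperature. NADPH regeneration solution started a 1 h reaction. Detection reagent stopped it, and luminescence was read after 20 min.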
# [5] = Primary qHTS for inhibitors of nuclear receptor binding SET domain protein 2 (NSD2) in an isogenic RCH-ACV NSD2 p.E1099K mutant (9B) (AID 1645876; active = well fitted curve in the direction sought with a large enough effect; an effect the other way counts as inactive or inconclusive; also: nearly all actives have a fitted effect of over 70% in size; also: potency is read from the fitted curve at half-maximal effect)
# [6] = Primary qHTS for inhibitors of nuclear receptor binding SET domain protein 2 (NSD2) in an RCH-ACV wild type WT cells (2C) (AID 1645877; active = well fitted curve in the direction sought with a large enough effect; an effect the other way counts as inactive or inconclusive; also: nearly all actives have a fitted effect of over 70% in size; also: potency is read from the fitted curve at half-maximal effect)
SMILES,Potency [1],Potency [2],Potency [3],Potency [4],Potency [5],Potency [6]
CC(=O)Nc1cccc(Nc2ncnc(N3CCC(OCc4ccc(OC(F)(F)F)cc4)CC3)n2)c1C,inactive,inactive,13.5 µM (active),–,–,–
CC(C)(C)OC(=O)c1ncn2c1C(C)(C)Nc1ccccc1-2,inactive,inactive,10.7 µM (active),–,–,–
O=C1Nc2nc(-c3c(O)cccc3OCC3CC3)cc([C@@H]3CCCNC3)c2CO1,inactive,19 µM (active),–,inactive,5.78 µM (active),5.15 µM (active)
CCc1cc2c(cc1CC)CC(NCC(O)c1ccc(O)c3[nH]c(=O)ccc13)C2 (stereo unspecified),inactive,9.52 µM (active),inactive,–,–,–
O=C(NCc1ccc(OC(F)(F)F)cc1)C1c2c(F)cccc2C(=O)N1CCc1ccccn1 (stereo unspecified),inactive,10.7 µM (active),3.79 µM (active),–,–,–
O=C(COc1ccc(C(=O)c2ccccc2)cc1)NC1CCN(Cc2ccccc2)CC1,inactive,0.338 µM (active),4.77 µM (active),–,–,–
O=C(NCCN1CCN(c2cccc3ccc(O)cc23)CC1)c1ccc(F)cc1,inactive,0.0425 µM (active),0.601 µM (active),–,–,–
Cc1[nH]cnc1C[C@H]1CCc2c(C)c3ccccc3n2C1=O,inactive,0.301 µM (active),0.19 µM (active),–,–,–
CC(C)(O)c1ccn2c(-c3ccc(F)c(-c4ccc(F)cc4C#N)c3)cnc2c1F,inactive,19 µM (active),0.756 µM (active),–,–,–
Nc1nc(O)c(C2=C3C(=Nc4ccccc43)C(=O)NCC2)[nH]1,inactive,inactive,–,inactive,–,16.3 µM (active)
CC1(C)Oc2ncnc(N)c2N=C1c1ccc(C23CCC(CC(=O)O)(CC2)CC3)cc1,inactive,inactive,inactive,inactive,inactive,inactive
Cc1ccc(C(=O)Nc2ccc(CN3CCN(C)CC3)c(C(F)(F)F)c2)cc1C#Cc1cnc2[nH]ncc2c1,inactive,16.9 µM (active),4.77 µM (active),6.01 µM (active),11.5 nM (active) and 26.3 nM (active),14.5 nM (active) and 41.7 nM (active)
COC(=O)c1ccc2c(c1)nc(NC(=O)c1ccccc1)n2CCCc1ccccc1,inactive,inactive,23.9 µM (active),inactive,inactive,inactive
COc1ccc(S(=O)(=O)N2CCC[C@H]2C(=O)Nc2cc(C)cc(C)c2)cc1,inactive,inactive,0.674 µM (active),–,–,–
CCNc1nc(Nc2cc(F)c(C(=O)N3CCOCC3)cc2OC)ncc1C(F)(F)F,inactive,inactive,1.9 µM (active),–,–,–
Clc1cccc(COc2cncc(N3CCNCC3)n2)c1,inactive,8.49 µM (active),inactive,–,–,–
CNC(=O)c1ccc2c(c1)CCO[C@H]2CCN1CCN(c2ccc(OC)cc2)CC1,inactive,inactive,–,inactive,inactive,inactive
Fc1ccc(CN2CCC(Nc3ccc(C(F)(F)F)nn3)CC2)cc1F,inactive,1.2 µM (active),–,inactive,inactive,inactive
CNCc1cc(-c2ccccc2F)n(S(=O)(=O)c2cccnc2)c1,inactive,19 µM (active),inactive,–,–,–
Cc1cc2c(N3CCCC3)nc(N3CCCC3)nc2n1C,inactive,3.01 µM (active),15.1 µM (active),–,–,–
C[C@H]1CO[C@@H]2Cn3cc(C(=O)NCc4ccc(F)cc4F)c(=O)c(O)c3C(=O)N12,inactive,inactive,inactive,–,–,–
Cc1nnc(-c2ccc(-c3ccc(C(=O)Nc4ccc(O)c(N5CCN(C)CC5)c4)cc3)c(C)c2)o1,inactive,inactive,inactive,–,–,–
COc1ccc2c(c1)C(C(=O)N(Cc1ccc(N(C)C)cc1)c1ccc(C(C)C)cc1)CCC2 (stereo unspecified),inactive,inactive,5.35 µM (active),–,–,–
CN(C)S(=O)(=O)c1ccc(NC(=S)N2CCC(C(O)(c3ccccc3)c3ccccc3)CC2)cc1,inactive,inactive,2.68 µM (active),–,–,–
CCOc1cn(-c2ccc(F)cc2C)nc1C(=O)Nc1ccc(Oc2ccnc3cc(OC)c(OC)cc23)c(F)c1,inactive,inactive,inactive,inactive,4.09 µM (active),4.09 µM (active)
CCCC(CCC)C(=O)NCc1ccc2c(cnn2-c2ccccc2OC)c1,inactive,13.5 µM (active),1.9 µM (active),–,–,–
Cc1cnn(-c2ccccc2)c1NC(=O)COCc1ccccc1,inactive,inactive,10.7 µM (active),–,–,–
COCCN(C(=O)c1cc(OC)c(OC)c(OC)c1)c1nc(-c2ccccc2)cs1,inactive,inactive,4.77 µM (active),–,–,–
NC(=O)c1nc(Nc2ccccc2)sc1NC(=O)C1CCCCC1,inactive,inactive,0.601 µM (active),–,–,–
